Measurements published in patent US20050118148, “Compositions and methods related to mammalian Maf-A” (published 2005).

These sequences were tested against RIPE3b1 activator (MafA, endogenous) (Mus musculus, UniProt Q8CF90 SEQ:1-359) (assay: competition; B4/5 roughly 20-fold more effective competitor than B4). Details: protein: extract; tags: beta cell line nuclear extract (betaTC-3, Min6); label: 32P; dsDNA, one strand shown.
Sequence of RIPE3b1 activator (MafA, endogenous) (Q8CF90 whole entry): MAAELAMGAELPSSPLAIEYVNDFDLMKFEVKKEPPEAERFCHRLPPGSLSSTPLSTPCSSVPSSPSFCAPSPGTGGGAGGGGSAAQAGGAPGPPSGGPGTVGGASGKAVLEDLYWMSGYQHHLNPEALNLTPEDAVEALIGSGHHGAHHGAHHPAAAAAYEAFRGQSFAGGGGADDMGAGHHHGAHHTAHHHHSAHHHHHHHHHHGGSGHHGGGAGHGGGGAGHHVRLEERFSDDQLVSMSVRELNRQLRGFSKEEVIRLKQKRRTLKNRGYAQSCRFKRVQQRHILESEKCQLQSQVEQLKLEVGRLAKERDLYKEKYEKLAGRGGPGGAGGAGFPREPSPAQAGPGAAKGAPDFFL
Method: To define the factors associated with B4 and B5 mediated regulation, gel shift experiments were performed with probes spanning B4, B5, and B4+B5 (B4/5) and βTC-3 or MIN6 cell nuclear extracts (FIG. 12). Two common protein-DNA complexes were detected with the B4 and B4+B5 probes (labeled as A and B in FIG. 12B), whereas no binding was found with B5 (data not shown). The binding affinity of B4 and B4/5 for these complexes was determined with the wild type and B4+B5 double mutant site (B4+B5MT) competitors.
With AGCTTTCTTTTTGCAAAGCACAGCAT the binding signal was roughly 20 fold.
